# From the supplement of paper PMC8728848
# About 410 targets per protein were measured; listed, in parts, are those with the strongest signals and a random draw of the rest.
# What was measured:
# Assay in all cases: glycan array binding signal (z-score within array); higher = stronger binding
# Conditions in all cases: glycan notation: IUPAC condensed, linker removed
# [1] = target: Fuc(a1-2)Gal(b1-4)GlcNAc
# Summary of the method: (§1)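 Columns mapping to the same glycan were averaged after glycan names were converted to IUPAC-condensed notation. The data come from 3228 arrays in the Consortium for Functional Glycomics database, limited to those with an available protein sequence. Binding is reported as a within-array Z-score averaged across arrays of one protein sequence and across linkers.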
# [2] = target: Fuc(a1-2)Gal(b1-4)GlcNAc(b1-2)[Fuc(a1-2)Gal(b1-4)GlcNAc(b1-4)]Man(a1-3)[Fuc(a1-2)Gal(b1-4)GlcNAc(b1-2)Man(a1-6)]Man(b1-4)GlcNAc(b1-4)GlcNAc
# Summary of the method: as §1
# [3] = target: Fuc(a1-2)Gal(b1-4)[Fuc(a1-3)]GlcNAc
# Summary of the method: as §1
# [4] = target: Fuc(a1-2)Gal6S(b1-3)GlcNAc
# Summary of the method: as §1
# [5] = target: Fuc(a1-2)[Gal(a1-3)]Gal(b1-3)GlcNAc(b1-6)GalNAc
# Summary of the method: as §1
# [6] = target: Fuc(a1-2)[Gal(a1-4)]Gal(b1-4)GlcNAc
# Summary of the method: as §1
# [7] = target: Fuc(a1-2)[GalNAc(a1-3)]Gal(b1-3)GlcNAc(b1-3)GalNAc
# Summary of the method: as §1
# [8] = target: Fuc(a1-3)GlcNAc
# Summary of the method: as §1
# [9] = target: Gal(a1-3)Gal(b1-4)GlcNAc
# Summary of the method: as §1
# [10] = target: Gal(a1-3)[Gal(a1-4)]Gal(b1-4)GlcNAc
# Summary of the method: as §1
# [11] = target: Gal(b1-2)Gal
# Summary of the method: as §1
# [12] = target: Gal(b1-3)GlcNAc(b1-3)Gal(b1-4)GlcNAc(b1-6)[Gal(b1-3)GlcNAc(b1-3)]Gal(b1-4)Glc
# Summary of the method: as §1
# [13] = target: Gal(b1-4)GlcNAc(b1-2)Man(a1-3)Man(b1-4)GlcNAc(b1-4)GlcNAc
# Summary of the method: as §1
# [14] = target: Gal(b1-4)GlcNAc(b1-2)[Gal(b1-4)GlcNAc(b1-4)]Man(a1-3)[GlcNAc(b1-4)][Gal(b1-4)GlcNAc(b1-2)[Gal(b1-4)GlcNAc(b1-6)]Man(a1-6)]Man(b1-4)GlcNAc(b1-4)GlcNAc
# Summary of the method: as §1
# [15] = target: Gal(b1-4)GlcNAc(b1-3)Gal(b1-4)GlcNAc(b1-2)Man(a1-3)[Gal(b1-4)GlcNAc(b1-3)Gal(b1-4)GlcNAc(b1-2)Man(a1-6)]Man(b1-4)GlcNAc(b1-4)GlcNAc
# Summary of the method: as §1
# [16] = target: Gal(b1-4)GlcNAc(b1-3)Gal(b1-4)GlcNAc(b1-3)GalNAc
# Summary of the method: as §1
# [17] = target: Gal(b1-4)GlcNAc(b1-3)Gal(b1-4)GlcNAc(b1-3)[Gal(b1-4)GlcNAc(b1-3)Gal(b1-4)GlcNAc(b1-6)]GalNAc
# Summary of the method: as §1
# [18] = target: Gal(b1-6)Gal
# Summary of the method: as §1
# [19] = target: Gal3S(b1-4)Glc
# Summary of the method: as §1
# [20] = target: Gal3S(b1-4)GlcNAc
# Summary of the method: as §1
# [21] = target: Gal3S(b1-4)[Fuc(a1-3)]Glc6S
# Summary of the method: as §1
# [22] = target: Gal3S4S(b1-4)GlcNAc
# Summary of the method: as §1
# [23] = target: Gal6S(b1-4)GlcNAc
# Summary of the method: as §1
# [24] = target: GalNAc(b1-3)Gal(a1-6)Gal(b1-4)Glc
# Summary of the method: as §1
# [25] = target: GalNAc(b1-4)GlcNAc(b1-2)Man
# Summary of the method: as §1
# [26] = target: Glc(a1-4)Glc(a1-4)Glc(a1-4)Glc
# Summary of the method: as §1
# [27] = target: GlcNAc(a1-4)Gal(b1-4)GlcNAc(b1-3)Gal(b1-4)[Fuc(a1-3)]GlcNAc(b1-3)Gal(b1-4)[Fuc(a1-3)]GlcNAc
# Summary of the method: as §1
# [28] = target: GlcNAc(b1-3)Gal(b1-4)GlcNAc(b1-2)[GlcNAc(b1-3)Gal(b1-4)GlcNAc(b1-6)]Man(a1-6)[GlcNAc(b1-3)Gal(b1-4)GlcNAc(b1-2)Man(a1-3)]Man(b1-4)GlcNAc(b1-4)GlcNAc
# Summary of the method: as §1
binder,measurement,setting,value
"HA-00510 (Pseudomonas aeruginosa), Q02V39_PSEAB (protein) GVPIVNIATPNGAGLSNNHFRDYNVGANGLILNNATGKTQGTQLGGIILGNPNLKGQAAQVILNQVTGGNRSTLAGYTEVAGQSARVIVANPHGITCQGCGFINTPRATLTTGKPIMDGQRLERFQVDGGDIVVEGAELNVGNLEQFDLITRSAKLNAKLYAKNLNIVTGRNDVQADSLQATPRAADGSEKPQLAIDSSALGGMYAGAIRLVGTEQGVGVKLAGDMAASGGDIRIDASGKLSLAQASSQGDLKIAAQAVELNGKTYAGGSAEIRSAEELVNRQS",glycan array binding signal (z-score),[1],0.548
same,glycan array binding signal (z-score),[2],1.8
same,glycan array binding signal (z-score),[3],-0.457
same,glycan array binding signal (z-score),[4],-1.39
same,glycan array binding signal (z-score),[5],-0.268
same,glycan array binding signal (z-score),[6],0.219
same,glycan array binding signal (z-score),[7],2.45
same,glycan array binding signal (z-score),[8],0.219
same,glycan array binding signal (z-score),[9],0.209
same,glycan array binding signal (z-score),[10],0.326
same,glycan array binding signal (z-score),[11],-0.657
same,glycan array binding signal (z-score),[12],0.121
same,glycan array binding signal (z-score),[13],-0.221
same,glycan array binding signal (z-score),[14],0.347
same,glycan array binding signal (z-score),[15],6.41
same,glycan array binding signal (z-score),[16],3.26
same,glycan array binding signal (z-score),[17],3.88
same,glycan array binding signal (z-score),[18],-0.435
same,glycan array binding signal (z-score),[19],0.114
same,glycan array binding signal (z-score),[20],-0.217
same,glycan array binding signal (z-score),[21],0.258
same,glycan array binding signal (z-score),[22],-0.526
same,glycan array binding signal (z-score),[23],-0.516
same,glycan array binding signal (z-score),[24],-0.551
same,glycan array binding signal (z-score),[25],-1.01
same,glycan array binding signal (z-score),[26],0.18
same,glycan array binding signal (z-score),[27],0.682
same,glycan array binding signal (z-score),[28],0.061
